# Results: PubChem BioAssay (Tox21)
# A number with no mark means an inactive call. Inconclusive results are not listed. A call without a number means that no potency is given here. Calls of active or inactive are those of the source. Unless noted, calls follow the shape of the dose curve; as a rule, active = well fitted curve in the direction sought with a large enough effect in the repeat runs; inconclusive = weak or mixed curves; inactive = no such curve, though single readings can be large; an effect the other way counts as inactive or inconclusive.
# Legend:
# [1] = qHTS assay to test for compound auto fluorescence at 535 nm (green) in HEK293 cells (AID 720680)
# [2] = qHTS assay to test for compound auto fluorescence at 460 nm (blue) in HEK293 cell free culture (AID 720681)
# Method in brief: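 Compounds were added to cell-free DMEM with 10% FBS and fluorescence read directly. The blue channel used 405 nm excitation and 460 nm emission, with triamterene as the reference fluorophore.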
# [3] = qHTS assay to test for compound auto fluorescence at 535 nm (green) in HEK293 cell free culture (AID 720682)
# Method in brief: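 Cell-free medium (DMEM, 10% FBS) receives compound or DMSO by pintool. Plate read directly at Ex 485/Em 535 nm. Signal converted to fluorescein equivalency.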
# [4] = qHTS assay to test for compound auto fluorescence at 590 nm (red) in HEK293 cell free culture (AID 720683)
# Method in brief: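 Cell-free wells of DMEM with 10% FBS received compound, and intrinsic fluorescence was read at excitation/emission 540/590 nm. Values expressed as equivalence to Rose Bengal sodium.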
# [5] = qHTS assay to test for compound auto fluorescence at 590 nm (red) in HepG2 cell free culture (AID 720684)
# Method in brief: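 Rose Bengal sodium served as the reference for red signal. Test compounds were dispensed into serum-containing MEM (10% FBS) without cells, and plates were read at 540/590 nm.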
# [6] = qHTS assay to test for compound auto fluorescence at 460 nm (blue) in HepG2 cells (AID 720687)
# Method in brief: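 HepG2 cells in MEM with 10% FBS, attached overnight at 37 C, were exposed to compound or DMSO for 1 hr at 37 C, 5% CO2. Blue fluorescence was read at 405/460 nm, with triamterene as reference fluorophore.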
# [7] = biological target: Glucocorticoid receptor (Homo sapiens) (UniProt P04150); assay: qHTS assay to identify small molecule agonists of the glucocorticoid receptor (GR) signaling pathway (AID 720691; active = well fitted activation curve with a large enough effect in the signal ratio in the repeat runs, not every such curve was filed as active; the % refers to the signal ratio)
# Glucocorticoid receptor (Homo sapiens), sequence (P04150 whole entry, looked up): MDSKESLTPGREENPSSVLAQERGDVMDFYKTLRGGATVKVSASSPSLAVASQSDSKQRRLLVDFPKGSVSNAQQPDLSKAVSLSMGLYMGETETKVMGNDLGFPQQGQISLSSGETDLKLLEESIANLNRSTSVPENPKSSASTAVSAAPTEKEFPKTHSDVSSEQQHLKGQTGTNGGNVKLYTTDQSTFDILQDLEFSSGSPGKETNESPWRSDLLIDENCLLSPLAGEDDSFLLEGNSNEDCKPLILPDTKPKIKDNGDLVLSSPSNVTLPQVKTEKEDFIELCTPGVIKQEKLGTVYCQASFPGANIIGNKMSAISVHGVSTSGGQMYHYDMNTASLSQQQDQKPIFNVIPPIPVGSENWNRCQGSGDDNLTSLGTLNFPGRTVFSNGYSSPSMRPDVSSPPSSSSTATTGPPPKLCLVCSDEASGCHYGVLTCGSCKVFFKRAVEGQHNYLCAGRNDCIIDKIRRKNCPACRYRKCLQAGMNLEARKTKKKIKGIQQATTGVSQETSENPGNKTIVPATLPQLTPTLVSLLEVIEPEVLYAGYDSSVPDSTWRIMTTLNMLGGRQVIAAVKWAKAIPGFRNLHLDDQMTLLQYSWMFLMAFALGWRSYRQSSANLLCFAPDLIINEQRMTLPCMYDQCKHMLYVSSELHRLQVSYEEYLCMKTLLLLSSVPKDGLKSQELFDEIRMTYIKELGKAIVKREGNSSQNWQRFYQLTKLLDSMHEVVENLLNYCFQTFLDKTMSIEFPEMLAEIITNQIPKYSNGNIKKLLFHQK
# Method in brief: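 Agonist-mode qHTS in HeLa cells stably expressing a glucocorticoid-response-element beta-lactamase reporter. Fluorescence intensity read with FRET substrate (2 h, room temperature) after 18 h compound treatment at 37 C.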
# [8] = biological target: Glucocorticoid receptor (Homo sapiens) (UniProt P04150); assay: qHTS assay to identify small molecule antagonists of the glucocorticoid receptor (GR) signaling pathway (AID 720692; active = well fitted inhibition curve with a large enough effect in the signal ratio in the repeat runs, not every such curve was filed as active; the % refers to the signal ratio)
# Method in brief: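 Inhibition of dexamethasone-driven (5 nM final) beta-lactamase expression was measured in GRE-reporter HeLa cells over 18 h at 37C. Fluorescence was read after 2 h with the B/G FRET substrate at room temperature.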
# [9] = qHTS assay to identify small molecule antagonists of the glucocorticoid receptor (GR) signaling pathway - cell viability counter screen (AID 720693); also: nearly all actives have a fitted effect of over 55% in size
# [10] = qHTS assay for identifying genotoxic compounds that show differential cytotoxicity against isogenic chicken DT40 cell lines with known DNA damage response pathways - wild type cell line (AID 743012); also: nearly all actives have a fitted effect of over 60% in size
# Method in brief: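 Viability by ATP luminescence (CellTiter-Glo, 30 min RT) after 40 h compound treatment at 37 C/5% CO2, using 300 parental DNA repair-proficient DT40 cells per well.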
# [11] = qHTS assay for identifying genotoxic compounds that show differential cytotoxicity against isogenic chicken DT40 cell lines with known DNA damage response pathways - Rev3 mutant cell line (AID 743014); also: nearly all actives have a fitted effect of over 55% in size; also: potency is read from the fitted curve at half-maximal effect
# [12] = qHTS assay for identifying genotoxic compounds that show differential cytotoxicity against isogenic chicken DT40 cell lines with known DNA damage response pathways - Rad54/Ku70 mutant cell line (AID 743015); also: nearly all actives have a fitted effect of over 60% in size; also: potency is read from the fitted curve at half-maximal effect
# [13] = qHTS assay to identify small molecule antagonists of the androgen receptor (AR) signaling pathway - cell viability counter screen (AID 743033; also: nearly all actives have a fitted effect of over 45% in size)
# [14] = biological target: Androgen receptor (Homo sapiens) (UniProt P10275); assay: qHTS assay to identify small molecule antagonists of the androgen receptor (AR) signaling pathway (AID 743035; active = well fitted inhibition curve with a large enough effect in the signal ratio in the repeat runs, not every such curve was filed as active; the % refers to the signal ratio)
# Androgen receptor (Homo sapiens), sequence (P10275 whole entry, looked up): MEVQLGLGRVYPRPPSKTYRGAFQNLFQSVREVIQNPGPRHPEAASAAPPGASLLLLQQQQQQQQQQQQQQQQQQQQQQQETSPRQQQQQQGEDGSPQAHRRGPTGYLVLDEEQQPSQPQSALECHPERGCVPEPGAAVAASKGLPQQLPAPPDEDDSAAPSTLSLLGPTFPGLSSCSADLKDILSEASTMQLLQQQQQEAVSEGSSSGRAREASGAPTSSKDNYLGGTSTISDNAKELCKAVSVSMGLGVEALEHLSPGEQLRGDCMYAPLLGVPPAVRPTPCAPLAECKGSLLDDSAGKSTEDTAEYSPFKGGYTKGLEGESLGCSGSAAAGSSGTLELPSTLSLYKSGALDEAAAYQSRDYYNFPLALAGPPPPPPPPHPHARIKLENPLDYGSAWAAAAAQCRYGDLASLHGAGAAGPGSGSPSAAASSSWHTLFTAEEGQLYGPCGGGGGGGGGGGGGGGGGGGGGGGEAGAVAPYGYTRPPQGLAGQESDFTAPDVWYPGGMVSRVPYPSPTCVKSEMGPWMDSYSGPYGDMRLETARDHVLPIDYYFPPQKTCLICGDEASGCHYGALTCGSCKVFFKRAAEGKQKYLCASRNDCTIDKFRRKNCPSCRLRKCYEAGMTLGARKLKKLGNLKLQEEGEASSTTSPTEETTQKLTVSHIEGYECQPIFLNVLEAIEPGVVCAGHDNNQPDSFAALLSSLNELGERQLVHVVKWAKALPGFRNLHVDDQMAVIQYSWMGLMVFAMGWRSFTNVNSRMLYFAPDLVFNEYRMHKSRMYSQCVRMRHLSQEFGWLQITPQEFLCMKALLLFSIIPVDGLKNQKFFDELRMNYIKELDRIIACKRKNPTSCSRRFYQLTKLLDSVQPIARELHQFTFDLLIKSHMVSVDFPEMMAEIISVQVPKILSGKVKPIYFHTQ
# Method in brief: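 Antagonist mode: AR-bla HEK293 cells co-treated with test compounds and agonist R1881 for 16 h at 37C, 5% CO2. Beta-lactamase activity read as FRET fluorescence after 2 h room-temperature substrate loading.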
# [15] = biological target: Androgen receptor (Homo sapiens) (UniProt P10275); assay: qHTS assay to identify small molecule agonists of the androgen receptor (AR) signaling pathway (AID 743036; active = well fitted activation curve with a large enough effect in the signal ratio in the repeat runs, with a control signal flat, not every such curve was filed as active; the % refers to the signal ratio)
# Method in brief: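 AR-bla HEK293 cells, 2,000/well; 4 h preincubation 37C/5% CO2; compound (DMSO) 16 h at 37C; LiveBLAzer B/G FRET substrate 2 h RT; fluorescence intensity read-out.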
# [16] = biological target: Androgen receptor (Homo sapiens) (UniProt P10275); assay: qHTS assay to identify small molecule agonists of the androgen receptor (AR) signaling pathway using the MDA cell line (AID 743040; also: nearly all actives have a fitted effect of over 20% in size)
# Method in brief: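 Luciferase read-out, ONE-Glo, 30 min RT. Cells: MDA-kb2 AR-luc, MMTV promoter with AR and GR response elements. Compound exposure 16 h, 37C, 0% CO2, after 5 h pre-incubation. qHTS agonist mode.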
# [17] = qHTS assay to identify small molecule antagonists of the androgen receptor (AR) signaling pathway using the MDA cell line - cell viability counter screen (AID 743041; also: nearly all actives have a fitted effect of over 45% in size)
# Method in brief: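 Cytotoxicity counter screen: MDA-kb2 AR-luc cells, compound + R1881, 16 h, 37C, 0% CO2; CellTiter-Fluor added at 15.5 h, fluorescence read after 30 min.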
# [18] = biological target: Androgen receptor (Homo sapiens) (UniProt P10275); assay: qHTS assay to identify small molecule antagonists of the androgen receptor (AR) signaling pathway using the MDA cell line (AID 743042; also: nearly all actives have a fitted effect of over 55% in size)
# Method in brief: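 MDA-kb2 breast carcinoma cells carrying MMTV-luciferase (AR/GR responsive) were co-treated with compounds and the agonist R1881 for 16 h at 37C. Inhibition read as ONE-Glo luminescence; CellTiter-Fluor fluorescence measured in parallel for cytotoxicity.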
# [19] = qHTS assay to test for compound auto fluorescence at 535 nm (green) in HepG2 cell free culture (AID 720686)
# [20] = qHTS assay to test for compound auto fluorescence at 460 nm (blue) in HepG2 cell free culture (AID 720685)
# Method in brief: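 Cell-free plates of MEM plus 10% FBS received 23 nL compound or DMSO vehicle; blue-channel (405/460 nm) intensity scored against triamterene as reference fluorophore.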
structure (smiles),measurement,setting,value
O=C(O)c1cc(Cl)cc([N+](=O)[O-])c1Cl,outcome,[1],inactive
same,outcome,[2],inactive
same,outcome,[3],inactive
same,outcome,[4],inactive
same,outcome,[5],inactive
same,outcome,[6],inactive
same,Potency,[7],inactive
same,outcome,[8],inactive
same,outcome,[9],inactive
same,Potency,[10],inactive
same,Potency,[11],inactive
same,Potency,[12],inactive
same,Potency,[13],inactive
same,Potency,[14],inactive
same,outcome,[15],inactive
same,outcome,[16],inactive
same,Potency,[17],inactive
same,Potency,[18],inactive
CCO[Si](CCCS)(OCC)OCC,outcome,[1],inactive
same,outcome,[2],inactive
same,outcome,[3],inactive
same,outcome,[4],inactive
same,outcome,[5],inactive
same,outcome,[19],inactive
same,outcome,[6],inactive
same,Potency,[7],inactive
same,outcome,[8],inactive
same,outcome,[9],inactive
same,Potency,[10],inactive
same,Potency,[12],inactive
same,Potency,[13],inactive
same,Potency,[17],inactive
CC(=O)NCCCCCC(=O)O,outcome,[1],inactive
same,outcome,[2],inactive
same,outcome,[3],inactive
same,outcome,[4],inactive
same,outcome,[5],inactive
same,outcome,[6],inactive
same,outcome,[9],inactive
same,Potency,[10],inactive
same,Potency,[11],inactive
same,Potency,[12],inactive
same,Potency,[13],inactive
same,Potency,[17],inactive
COc1ccc2c(c1)C(=O)N(CCc1ccc(S(=O)(=O)NC(=O)NC3CCCCC3)cc1)C(=O)C2(C)C,"fluorescence, % of fluorescein",[1],0.0317% [at 18.6 µM]
same,"fluorescence, % of fluorescent control",[2],0.0227% [at 18.6 µM]
same,activity change,[3],0.0882% [at 18.6 µM]
same,"fluorescence, % of fluorescent control",[4],-0.0169% [at 18.6 µM]
same,"fluorescence, % of Rose Bengal",[5],-0.0384% [at 18.6 µM]
same,"fluorescence, % of fluorescein control",[19],-0.167% [at 18.6 µM]
same,"fluorescence, % of fluorescent control",[6],-0.0057% [at 18.6 µM]
same,Potency,[7],inactive
same,outcome,[8],inactive
same,Potency,[10],inactive
same,Potency,[11],inactive
same,Potency,[12],inactive
same,Potency,[13],inactive
same,Potency,[14],inactive
same,outcome,[15],inactive
same,outcome,[16],inactive
same,Potency,[17],inactive
same,Potency,[18],inactive
CCCC(=O)C(C)=O,outcome,[1],inactive
same,outcome,[2],inactive
same,outcome,[3],inactive
same,outcome,[4],inactive
same,outcome,[20],inactive
same,outcome,[19],inactive
same,outcome,[6],inactive
same,Potency,[7],inactive
same,outcome,[8],inactive
same,outcome,[9],inactive
same,Potency,[10],inactive
same,Potency,[11],inactive
same,Potency,[12],inactive
same,Potency,[13],inactive
same,Potency,[17],inactive
CC(C)CC(=O)O,outcome,[1],inactive
same,outcome,[2],inactive
same,outcome,[3],inactive
same,outcome,[4],inactive
same,outcome,[5],inactive
same,outcome,[19],inactive
same,outcome,[6],inactive
same,Potency,[7],inactive
same,outcome,[8],inactive
same,Potency,[13],inactive
same,Potency,[17],inactive
N#Cc1ccc(C(=O)O)cc1,outcome,[1],inactive
same,outcome,[2],inactive
same,outcome,[3],inactive
same,outcome,[4],inactive
same,outcome,[5],inactive
same,outcome,[19],inactive
same,outcome,[6],inactive
same,Potency,[11],30.6 µM (active)
same,Potency,[12],61.1 µM (active)
same,Potency,[13],inactive
same,Potency,[14],inactive
same,outcome,[15],inactive
same,outcome,[16],inactive
same,Potency,[17],inactive
same,Potency,[18],inactive
CCC(C)NC(N)=O (stereo unspecified),outcome,[1],inactive
same,outcome,[2],inactive
same,outcome,[3],inactive
same,outcome,[4],inactive
same,outcome,[5],inactive
same,outcome,[19],inactive
same,outcome,[6],inactive
same,outcome,[9],inactive
same,Potency,[10],inactive
same,Potency,[12],inactive
same,Potency,[13],inactive
same,Potency,[14],inactive
same,outcome,[15],inactive
same,outcome,[16],inactive
same,Potency,[17],inactive
same,Potency,[18],inactive
COc1ccc(S(=O)(=O)N2c3ccc(Cl)cc3[C@@](O)(c3ccccc3Cl)[C@H]2C(=O)N2CCC[C@@H]2C(N)=O)cc1OC,outcome,[1],inactive
same,outcome,[2],inactive
same,outcome,[3],inactive
same,outcome,[4],inactive
same,outcome,[5],inactive
same,outcome,[6],inactive
same,Potency,[7],inactive
same,outcome,[9],inactive
same,Potency,[10],inactive
same,Potency,[11],inactive
same,Potency,[13],inactive
same,Potency,[17],inactive
